From PubChem BioAssay AID624483 (NMMLSC, 2012) come the findings set out here.

Out of some 360,000 compounds screened, about 11,000 (3.1%) were called active. Not shown: some 2% with an inconclusive outcome. For the sample, actives were picked, then their nearest neighbours and some compounds at random. Unmarked numbers belong to inactive results. No stated cut-off is given here; in the data, active means fluorescence intensity above about 16000; inconclusive means no clear call, values can overlap the other calls; inactive means below that.

A short description of this assay: counter-screen for toxin protease inhibitors: compound fluorescence, primary screen, artefact control for toxin protease inhibitor project, biochemical, multiplex microsphere, HTS (AID 624483). The conditions noted are these: compound autofluorescence counterscreen, microsphere flow cytometry; hits give high values.
Consider `Fc1cccc(Cc2c(-c3ccc(Cl)cc3)nc3ccc(Cl)cn23)c1`, for which the fluorescence intensity was 8180. Consider `CC1Cc2ccccc2N1C(=O)CSc1nnc(C2CC2)n1C` (stereo unspecified), for which the fluorescence intensity is 4920. `O=C(Nc1cccc(Cc2ccccc2)c1)Nc1ccc2nc([C@@H]3O[C@H](CO)[C@@H](O)[C@H](O)[C@H]3O)[nH]c2c1`: the fluorescence intensity was 5830.

For `O=C(NCc1ccco1)c1cc2sccc2n1Cc1ccc(F)cc1`, the fluorescence intensity was 20800 (active). Turning to `COc1ccc(C2OCC3(CO2)SC(=O)NC3=O)cc1OC` (stereo unspecified), the fluorescence intensity was 2510. With `CCCCC(O)C1=C[N+](=O)CC=C1` (stereo unspecified), the fluorescence intensity is 4270. With `CCc1ccccc1NC(=O)CSc1nnc(CCNC(=O)OC(C)(C)C)o1`, the fluorescence intensity was 6490. For `CC1CC(C)CN(CC(=O)N2c3ccccc3CCc3ccccc32)C1` (stereo unspecified) the value was 17600 (active); for `COCCOCCn1cnc2ccccc21`, 9770; for `Cn1c2ccccc2n2c(=O)c(=O)n(CC(=O)c3ccc(F)cc3)nc12`, 8720. With `COc1ccc(OC)c(NC(=O)CC(Cc2ccccc2OC)C(=O)O)c1` (stereo unspecified), the fluorescence intensity was 21100 (active). To `CC(=O)c1ccc(NC(=O)Cn2c(=O)oc3ccccc32)cc1` belongs 3040; to `Cc1onc(-c2ccccc2)c1C(=O)N1CCN(S(=O)(=O)c2ccccc2C(F)(F)F)CC1`, 3570. To `CCNC(=O)C1(C)CCCN1C(=O)c1ccc(N(C)C)cc1` (stereo unspecified) belongs 4040; to `CN(C)c1nc(N)nc(Cn2nnc(-c3ccc(C(F)(F)F)cc3)n2)n1`, 5180; to `CCCCNc1nc2c(c(=O)[nH]c(=O)n2C)n1CCOc1ccccc1`, 20600 (active).

Regarding `CN(c1cccc(NC(=O)Nc2ccc(Cl)cc2)c1)S(C)(=O)=O`, the fluorescence intensity was 16900 (active). For `COC(=O)[C@]12CCCCC=C1N(Cc1ccc(Cl)cc1Cl)C(=O)[C@H](CC(=O)NCc1cccc3ccccc13)C2` the value was 5890; for `COC(=O)[C@]12CCCCC=C1N(Cc1ccccc1)C(=O)[C@H](CC(=O)NCc1ccc(C)o1)C2`, 5960; for `O/N=C(\C[n+]1ccccc1)c1ccc(Br)cc1`, 3050. In the case of `COc1ccccc1N1CCN(Cc2ccc(OC)c3ccccc23)CC1`, the fluorescence intensity was 21400 (active). For `O=C1[C@@H](c2ccccc2)[C@@H](c2ccccc2)N1c1cccnc1` the value was 3340.

Take `Cc1ccc(C2SCC(=O)N2c2ccccc2)cc1` (stereo unspecified): the fluorescence intensity is 3540. To `COc1ccc(CN2CN(C3CCCC3)CSC2=S)cc1` belongs 3230; to `Cn1cc(CCC(=O)NC2CC2)c2ccccc21`, 3960; to `O=C(COC(=O)CCc1nc2ccccc2c(=O)[nH]1)Nc1ccc(N2CCOCC2)cc1`, 4110. To `Cc1cc(C)nc(NC(=O)Nc2ccccc2C(F)(F)F)n1` belongs 21400 (active); to `Cc1cc(Cl)ccc1-c1nc(NCCN(C)C)nc2ccsc12`, 2870. To `NS(=O)(=O)c1ccc(CCNC(=O)COC(=O)COc2cccc(C(F)(F)F)c2)cc1` belongs 4060; to `COc1ccc(S(=O)(=O)N(C)CC(=O)Nc2ccc3c(c2)OCCO3)cc1OC`, 3400; to `Cc1cc2ncn(CCCCOc3ccccc3)c2cc1C`, 17400 (active).

Regarding `O=C(O)c1ccc(NC(=O)c2cccs2)cc1`, the fluorescence intensity was 23200 (active). As to `CCSc1nc(=S)n(CC)c(C)c1C(C)=O`, the fluorescence intensity is 19400 (active).

`COC(=O)Nc1ccc(S(=O)(=O)N2CCN(CCN3C(=O)C4C5C=CC(C5)C4C3=O)CC2)cc1` (stereo unspecified): the fluorescence intensity was 21300 (active). For `COC(=O)c1ccc(OCC(=O)NC(C)(C)C)cc1` the value was 2670. To `Cc1ccc(NCc2n[nH]c(=S)n2-c2ccccc2)cc1Cl` belongs 4580; to `N#Cc1ccc(-c2nc3c(Cl)cc(C(F)(F)F)cn3c2Cc2ccccc2C(F)(F)F)cc1`, 5560; to `O=C(CN1CCN(C(=O)c2ccco2)CC1)Nc1ccc2c(c1)OCO2`, 2540.

Take `OC[C@@H]1CN(Cc2ccc(Cl)cc2)C[C@H](n2cnc3c(NCc4ccncc4)ncnc32)O1`: the fluorescence intensity was 3720.

Turning to `Cc1ccc(-n2c(C)cc(C(=O)CSc3nnc4ccccn34)c2C)cc1`, the fluorescence intensity is 2510.

Consider `CCOC(=O)C1CCN(C(=O)Nc2cccc(OC)c2)CC1`, for which the fluorescence intensity is 3130. For `CCOC(=O)c1c(C)[nH]c(C(=O)OCC(=O)N2CCCC2=O)c1C` the value was 6230.

For the compound `Cc1cc(OCC(=O)N(C)c2c(N)n(Cc3ccccc3)c(=O)[nH]c2=O)c(C(C)C)cc1Cl`, the fluorescence intensity is 5120.

Regarding `Cc1ccc(S(=O)(=O)N2CC[C@H]3[C@@H](C2)C(=O)C[C@@H](c2ccccc2)N3S(=O)(=O)c2ccc(C)cc2)cc1`, the fluorescence intensity is 6280. For `CCCCCCN1CCN(C2CN(Cc3cn(CCCCCC)nn3)S(=O)(=O)C2)CC1` (stereo unspecified) the value was 5850; for `Cn1c(C(=O)NCCCN2CCCCC2)cc2sccc21`, 8510. For `Cc1c(C=O)c2ccccc2n1CC(=O)O`, the fluorescence intensity was 4440. To `CCCCc1ccc(S(=O)(=O)NC(=O)C2(C)CCN2C(=O)c2ccccc2)cc1` (stereo unspecified) belongs 3420; to `COc1cccc(OCCOc2cccc(/C=N/n3cnnc3)c2)c1`, 23900 (active); to `COc1ccc(-c2cc(=O)oc3cc(OC(C)C(=O)NCC4CCC(C(=O)O)CC4)ccc23)cc1` (stereo unspecified), 6030. To `Cc1cc(O)ccc1-c1cc(C(=O)NCc2cc(C(F)(F)F)cc(C(F)(F)F)c2)[nH]n1` belongs 4030; to `CC(=O)c1cc2c(cc1NC(=O)CN1CCCCCC1)OCO2`, 3760; to `COc1ccc(CCNC(=O)CN2C(=O)CCSc3ccccc32)c(OC)c1`, 4070.

`CCC(C)NC(=O)CSC1=Nc2ccccc2C2=NC(CCC(=O)NCc3ccco3)C(=O)N12` (stereo unspecified): the fluorescence intensity was 19500 (active).

As for `COC(=O)c1ccc2nc(-c3ccc(Cl)cc3)c(Cc3cccc(F)c3)n2c1`, the fluorescence intensity was 6340. As to `CCOc1cccc(=O)c2c(C)n(CC3CCCO3)c(C)c12` (stereo unspecified), the fluorescence intensity was 22100 (active). For `CC(=O)N1CCC(N(C(=O)Nc2ccc(Cl)cc2)C(C)C)CC1` the value was 4610. To `Cc1cccc2cc(CN(C(=O)c3cccs3)c3ccccc3)c(=O)[nH]c12` belongs 2690.

For `O=C(Nc1nc(-c2ccc3c(c2)OCO3)cs1)c1ccncc1`, the fluorescence intensity is 23200 (active). Take `O=c1onc(-c2c(F)cccc2F)n1-c1ccccc1Cl`: the fluorescence intensity is 4210. For the compound `CCOC(=O)c1ccc(-c2ccc3ncnc(N(C)Cc4sccc4C)c3c2)o1`, the fluorescence intensity was 3710. For `CCCCCCCCOC1OC(CO)C(O)C(O)C1NC(C)=O` (stereo unspecified) the value was 4290; for `Cc1cccc(NC(=O)C2CCCN2S(=O)(=O)c2ccc(F)cc2)c1C` (stereo unspecified), 12300. `CCC(C)(C)C1CCC(=NNC(=O)c2ccc(Br)o2)CC1` (stereo unspecified): the fluorescence intensity is 2520. To `CC(=O)Nc1ccc(CNc2nc(NCCN(C)C)nc3cc(-c4ccccc4)sc23)cc1` belongs 3970. Consider `CC(=O)c1ccc(-n2nnnc2SCC(=O)N2CCN(C(=O)c3ccco3)CC2)cc1`, for which the fluorescence intensity is 2310. For `CCCCN1CC(N2CCN(Cc3cccc(C)c3)CC2)CS1(=O)=O` (stereo unspecified) the value was 6580; for `CCCCC[C@@H]1C=C(C(=O)OCC)[C@H](c2ccccc2)N1S(=O)(=O)c1ccc(C)cc1`, 6420.

On to `CC(C)CCN1NC2(CCC(C)CC2)NC1=S` (stereo unspecified), for which the fluorescence intensity was 3830. With `Cc1onc(-c2ccccc2)c1-c1nnc(COC(=O)c2ccc(N(C)C)cc2)o1`, the fluorescence intensity is 3380. To `CCOC(=O)CNC(=O)CSc1nc2cccnc2n1CC` belongs 4460; to `O=C(COc1ccc(Cl)cc1Cl)NCCCNC(=O)c1cnccn1`, 3160. Take `CNc1nnc(-c2ccco2)s1`: the fluorescence intensity is 4180. On to `OC(c1ccccc1)c1nc(/C=C/c2ccc(C(F)(F)F)cc2)cs1` (stereo unspecified), for which the fluorescence intensity was 2820. Regarding `Clc1ccc(C2=CSC3=Nc4cccc5cccc(c45)N23)cc1`, the fluorescence intensity was 21800 (active).

Take `Cc1[nH]c(C)c(S(=O)(=O)N2CCN(c3cccc(C(F)(F)F)c3)CC2)c1C(=O)N1CCCCC1`: the fluorescence intensity was 5140.

For the compound `Clc1ccccc1SCc1nc2ccccc2[nH]1`, the fluorescence intensity is 24700 (active). Turning to `CN(C)C(=O)c1cccc(-c2cnc3c(NC=O)cc(-c4ccc(C(=O)N5CCOCC5)cc4)cn23)c1`, the fluorescence intensity was 3080. In the case of `Cc1cc(-c2ccccc2)nc(N2CCC(C(=O)NC34CC5CC(CC(C5)C3)C4)CC2)n1`, the fluorescence intensity was 3890. On to `CC1(C(=O)Nc2cccnc2)Cc2c(-c3ccccc3)ccnc2O1` (stereo unspecified), for which the fluorescence intensity is 2820.

On to `CS(=O)(=O)N(CC(=O)N1CCN(c2cccc(Cl)c2)CC1)c1ccccc1`, for which the fluorescence intensity was 9910. Take `O=C(NCc1ccccc1)C1c2ccccc2OCC(=O)N1CCCN1CCOCC1` (stereo unspecified): the fluorescence intensity is 4950. For `C=CCn1c(CNC(=O)c2ccco2)nnc1SCC(=O)c1ccc(OC)cc1` the value was 3770; for `CC(C)CNC(=S)NC(=O)c1ccc(Cl)cc1`, 2350. For `Nc1nc(SCc2cccc(Br)c2)n[nH]1` the value was 3680; for `CCCNC(=O)C1(C)CCN1C(=O)Cc1ccc(-c2ccccc2)cc1` (stereo unspecified), 3250; for `CCOC(=O)c1c(-n2cnnn2)sc(C)c1C`, 20300 (active).

Take `COc1ccc(-c2csc(Nc3cccc(C)n3)n2)cc1OC`: the fluorescence intensity is 3770.

Turning to `COc1cc(C2C(C#N)=C(N)Oc3n[nH]c(-c4ccccn4)c32)cc(OC)c1OC` (stereo unspecified), the fluorescence intensity was 22700 (active). For the compound `CCOC(=O)C1(C(F)(F)F)N=C(N(C)C)OC(N(C)C)=N1`, the fluorescence intensity is 2190. To `COC(=O)c1ccc(Oc2nc(NC(C)C)nc(SC)n2)cc1` belongs 2470.
